Source: PubChem BioAssay
Pf growth 96h = P. falciparum growth inhibition at 96 hour, primary screen for plastid delayed-death inhibitors | P. falciparum luciferase reporter growth, 96 h | 320,000 tested, 6.9% active | Potency, µM (highest dose often 28.7 µM), without a hit: at the top dose activity change, negative = inhibition, hits mostly inhibitors | AID 504834; also: % is scaled to controls: 0 for no effect and ±100 for the full control effect
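Plates of compound plus infected erythrocytes (2% hematocrit, 0.05% parasitemia final) incubate 96 hours, 37 C, 5% CO2. Detection reagent added; reduced luminescence from the parasites' luciferase reporter flags inhibition.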
VACV Venus inh = inhibitors of vaccinia virus (Venus reporter); Vaccinia virus Venus reporter expression, fluorescence; Potency, µM (doses to about 36.5 µM), without a hit: at the highest dose activity change, negative = inhibition, actives largely listed as inhibitors; 330,000 tested, 0.46% active; calls by dose curve; tested in A549 cells; also: % is scaled to controls: 0 for no effect and ±100 for the full control effect; nearly all actives have a fitted effect of over 30% in size
VACV mCherry inh = vaccinia inhibition (mCherry reporter); Vaccinia virus mCherry reporter infection, fluorescence; Potency, µM (highest dose often 36.5 µM), without a hit: top-dose activity change, negative = inhibition, actives largely listed as inhibitors; 310,000 tested, 0.63% active; AID 720579; calls by dose curve; tested in A549 cells; also: % is scaled to controls: 0 for no effect and ±100 for the full control effect; nearly all actives have a fitted effect of over 35% in size
NS1 function inh = blocks influenza NS1 protein function | 270,000 tested, 0.4% active | Potency, µM (series often up to 46.1 µM), without a hit: at the highest dose activity, positive = more growth; calls by dose curve; also: actives are rising curves; nearly all actives have a fitted effect of over 50% in size
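Growth recovery, yeast-based: influenza A NS1 expressed in S. cerevisiae causes slow growth, and suppressors are detected by OD600. The parent strain without NS1 is used as positive control.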
Pf growth 48h = P. falciparum growth inhibition at 48 hours (one generation); P. falciparum luciferase growth in erythrocytes, 48 h; Potency, µM (highest dose often 28.7 µM), inactives show at the highest dose activity change, negative = inhibition, most hits filed as inhibitors; 310,000 tested, 5.9% active; also: % is scaled to controls: 0 for no effect and ±100 for the full control effect
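Erythrocytes infected with P. falciparum carrying an integrated firefly luciferase reporter (2% hematocrit, 0.1% parasitemia final) were exposed to compounds in RPMI 1640 with 0.5% Albumax at 37 C, 5% CO2. Growth inhibition was scored as reduced luminescence.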
HCV inh = inhibitors of hepatitis C virus infection; Huh7.5.1 HCVcc-Cre infection, luciferase reporter, 44 h; Potency, µM (series often up to 41.8 µM), for the others: at the top dose activity change, negative = inhibition, actives largely listed as inhibitors; 340,000 tested, 3.4% active; AID 651820; also: % is scaled to controls: 0 for no effect and ±100 for the full control effect
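Whole-lifecycle infectious HCVcc-Cre system; cells 1,000/well, compound then virus (~0.5 moi) added 4 h after plating, 44 h culture. Luciferase read 15 sec following 15 min substrate incubation, room temp.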
Numbers without * were called inactive; i = inactive; ? = inconclusive; / = no result shown; [ ] = remark or other dose. This is a sample that favours compounds with a hit; in the whole collection about 11% have one here. Unless noted, calls follow the shape of the dose curve; as a rule, active = well fitted inhibition curve with a large enough effect; inconclusive = small, poorly fitted or top-dose-only effect, or another doubt; inactive = no such curve, though single readings can be large or run the other way. Potency is read from the fitted curve at half-maximal effect.

SMILES	Pf growth 96h	VACV Venus inh	VACV mCherry inh	NS1 function inh	Pf growth 48h	HCV inh
CCN(CC)CCNC(=O)c1cccc(NC(=O)C(=O)c2cc(Br)ccc2NC(C)=O)c1	?	-28%	-19%	/	10µM*	-29%
CCOC(=O)c1ccc(NC(=O)Nc2ccon2)cc1	-3%	/	/	-66%	-1%	-1%
CCOc1ccc(CCNC(=O)c2nn(C)c3c2CS(=O)(=O)c2ccccc2-3)cc1OCC	11%	-14%	-18%	14%	?	6.3µM*
O=C(Nc1ccc(S(=O)(=O)N2CCOCC2)cc1)c1ccc([N+](=O)[O-])s1	?	1%	?	/	?	8.9µM*
CCOC(=O)c1[nH]c(C)c(CN(C(C)=O)c2ccc(OCC)cc2)c1C	34%	-21%	-9%	3%	?	-4%
CCOCCc1nnc(NC(=O)CS(=O)(=O)c2ccc(C)cc2)s1	0.23µM*	-3%	i	10%	0%	14%
O=C(CNC(=O)c1ccccc1)N/N=C/c1cc(Br)ccc1O	?	?	?	12%	?	?
COCCNC(=O)C(C)Oc1ccccc1 (stereo unspecified)	6%	/	/	11%	22%	8%
O=C(Nc1ccc(N2CCC(N3CCCCC3)CC2)c(C(=O)O)c1)c1ccc(Br)cc1	/	-5%	-2%	/	/	/
COc1ccc2c(c1)c(/C=C/c1cc[n+](C)cc1)cn2C	0.37µM*	28%	?	-2%	1.2µM*	-21%
Cc1ccc(C(=O)N/C(=C\c2ccc(-c3ccc(Cl)cc3)o2)C(=O)NCCCN(C)C)cc1	9.3µM*	13µM*	?	/	10µM*	?
CCOC(=O)c1ccc(Nc2nn3c(=O)c4ccccc4nc3s2)cc1	/	-5%[7.34 µM]	-13%[7.34 µM]	/	/	/
OCC1(CCc2ccccc2)CCCN(CCCC(F)(F)F)C1 (stereo unspecified)	?	/	/	-3%	6%	12%
CC(C)(C)C(=O)COC(=O)C1=NN(c2ccccc2)C(=O)CC1	11%	4%	2%	12%	-4%	26%
Cc1ccc(NC2CCCN(C(=O)c3ccoc3)C2)cc1C (stereo unspecified)	10µM*	/	/	0%	0%	12%
COc1ccc2c(C(=O)CCl)c[nH]c2c1	?	/	/	-64%	15µM*	?
CCn1cnc2scc(-c3ccc(OC)cc3)c2c1=O	10µM*	/	/	-11%	-2%	-14%
CCCCCCC(=O)Nc1nc(C)c(-c2csc(Nc3ccccc3OC)n2)s1	3.7µM*	?	?	19%	?	-13%
CCCNC(=O)c1ccc(N2CCC3(CC2)CC(c2ccccc2)=NO3)c(NC(=O)Cc2ccc(F)cc2)c1	4.7µM*	-24%	-5%	?	?	-29%
COc1cccc(NC(=O)Cn2c(=O)n(C)c(=O)c3sc4c(c32)COC(C)(C)C4)c1	2.6µM*	/	/	1%	4.1µM*	11%
Cc1ccc(N(CC(=O)NCc2ccncc2)S(C)(=O)=O)cc1Cl	/	3%	-9%	-2%	21%	20%
CC(=O)Nc1nn(C)c2nc3cc(C)ccc3cc12	40%	-10%	/	-49%	7%	?
CCCc1c(C(=O)N/N=C/c2c[nH]c3ccccc23)nnn1-c1nonc1N	/	-8%	i	/	/	/
CN(C1=C(NC(=O)c2ccc(Cl)cc2)C(=O)c2ccccc2C1=O)c1ccccc1	?	?	-1%	27%	1.9µM*	?
CCN(CC)S(=O)(=O)c1ccc(-c2nnc(SCC(=O)Nc3nc(C)cs3)o2)cc1	-54%	11µM*	5µM*	-10%	/	-2%
SMILES	Pf growth 96h	VACV Venus inh	VACV mCherry inh	NS1 function inh	Pf growth 48h	HCV inh
N#Cc1c(N)nc2c3c(sc(=N)c2c1N)NC(=O)CC3c1c(F)cccc1Cl (stereo unspecified)	8.3µM*	-18%	?	8%	?	-6%
CCc1ccc2c(c1)cc(CN(C(=S)Nc1cccc(C)c1)C1CC1)c1nnnn12	2.3µM*	-17%	i	1%	?	-20%
COc1ccc(Cl)cc1NC(=O)NC(C)c1ccncc1 (stereo unspecified)	?	/	/	-14%	?	7.1µM*
O=C(O)COc1ccc(Br)cc1/C=N/O	2%	-11%	/	-6%	?	17%
Cc1cc(Cl)ccc1OCC(=O)Nc1ccc2oc(=O)ccc2c1	12µM*	0%	8%	3%	-8%	?
COc1ccc2c(c1)CC(=O)NC=C2	?	-1%	6%	4%	2%	22%
Cc1ccc(C(=O)Nc2ccc(C)c(S(=O)(=O)Nc3ccccc3Cl)c2)s1	4%	-26%	-24%	2%	-8%	10µM*
COc1ccc(C)cc1NC(=O)C(C)N(c1ccc(C)cc1)S(C)(=O)=O (stereo unspecified)	-8%	/	/	-3%	?	-19%
CCOc1ccc(OCC)c2sc(C)nc12	24%	/	/	-13%	6%	10µM*
COc1ccc(Cl)cc1Nc1nc(-c2sc(NC(=O)C(C)(C)C)nc2C)cs1	1.7µM*	-25%	-29%	12%	10µM*	?
COc1cc(CNc2ccc(C(=O)O)cc2)cc(Br)c1OCC(=O)NC(C)(C)C	-2%	-11%	-12%	-1%	-11%	12%
CC(O)C(N)C(=O)O (stereo unspecified)	0%	/	/	/	-9%	/
Cc1cc2cc(CNS(=O)(=O)N(C)C)ccc2[nH]1	-23%	-8%	-7%	17%	-21%	-17%
CC(C)CCNC(=O)c1onc(CSc2ccc(F)c(F)c2)c1C(=O)NCCC(C)C	10µM*	-2%	-18%	?	12µM*	-5%
Cc1nn(C)c2c1c(C(F)(F)F)cc(=O)n2CC(=O)NC(C)(C)C	/	3%	0%	/	/	/
CN(Cc1ccccc1)C(=O)CN1C(=O)COc2ccc(S(=O)(=O)N3CCCC3)cc21	?	-5%	-17%	7%	?	11%
Cc1cc(C)n(C(=O)CNC(=O)c2ccc3c(c2)OCCO3)n1	1.9µM*	-21%	-28%	-2%	24%	1%
O=C(NC(=S)Nc1cccc(Cl)c1N1CCOCC1)c1cccs1	39%[1.15 µM]	-15%	0%	0%	-1%	?
Cc1cccc(/C=c2\s/c(=C\C(=O)C(C)(C)C)[nH]c2=O)c1	2.1µM*	?	/	-76%	?	?
